Results on seven molecules are retold here after ChEMBL document CHEMBL1961873, “Compounds: GSK PKIS; Assays: Nanosyn kinase panel” (2012).

Where “and” joins values, the source holds several entries; their conditions need not be identical. Equal entries are not always repeated.

The target of test [1] is T1, Aurora kinase A (Homo sapiens) (UniProt O14965).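 Note: values are mean percent inhibition.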
T1 sequence (whole entry): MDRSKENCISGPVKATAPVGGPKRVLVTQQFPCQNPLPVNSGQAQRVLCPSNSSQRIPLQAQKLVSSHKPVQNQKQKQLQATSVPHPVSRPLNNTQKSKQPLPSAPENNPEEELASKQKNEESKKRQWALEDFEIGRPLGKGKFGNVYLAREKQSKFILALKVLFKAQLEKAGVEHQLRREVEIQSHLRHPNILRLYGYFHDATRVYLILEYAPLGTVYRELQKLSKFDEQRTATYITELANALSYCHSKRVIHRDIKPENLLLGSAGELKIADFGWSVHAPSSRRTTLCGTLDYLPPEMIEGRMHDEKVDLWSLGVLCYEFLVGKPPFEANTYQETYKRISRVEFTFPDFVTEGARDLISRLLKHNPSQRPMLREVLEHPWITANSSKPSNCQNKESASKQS
The conditions noted are these: at 1 µM.

Test [2] deals with Aurora kinase B (Homo sapiens) (UniProt Q96GD4). Particulars: at 0.1 µM.
Test [3] shares this target. Particulars: at 1 µM.
Test [4] addresses T2, Aurora kinase C (Homo sapiens) (UniProt Q9UQB9).
T2 sequence (whole entry): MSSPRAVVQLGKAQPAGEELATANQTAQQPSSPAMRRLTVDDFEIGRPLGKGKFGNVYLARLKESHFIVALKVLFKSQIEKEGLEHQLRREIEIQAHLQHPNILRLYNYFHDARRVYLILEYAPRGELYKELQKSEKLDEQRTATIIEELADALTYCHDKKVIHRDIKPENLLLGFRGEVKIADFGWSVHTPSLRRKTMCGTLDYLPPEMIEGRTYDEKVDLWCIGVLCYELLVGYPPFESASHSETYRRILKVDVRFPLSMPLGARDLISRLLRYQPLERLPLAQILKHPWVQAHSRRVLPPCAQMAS
The conditions noted are these: at 0.1 µM.

The target in test [5] is T2, Aurora kinase C (Homo sapiens). The conditions noted are these: at 1 µM.
Test [6] has as its target Serine/threonine-protein kinase 10 (Homo sapiens) (UniProt O94804). Particulars: at 0.1 µM.
For test [7] the target is unchanged. Particulars: at 1 µM.
Test [8] concerns the target T3, Mitogen-activated protein kinase kinase kinase kinase 2 (Homo sapiens) (UniProt Q12851).
T3 sequence (whole entry): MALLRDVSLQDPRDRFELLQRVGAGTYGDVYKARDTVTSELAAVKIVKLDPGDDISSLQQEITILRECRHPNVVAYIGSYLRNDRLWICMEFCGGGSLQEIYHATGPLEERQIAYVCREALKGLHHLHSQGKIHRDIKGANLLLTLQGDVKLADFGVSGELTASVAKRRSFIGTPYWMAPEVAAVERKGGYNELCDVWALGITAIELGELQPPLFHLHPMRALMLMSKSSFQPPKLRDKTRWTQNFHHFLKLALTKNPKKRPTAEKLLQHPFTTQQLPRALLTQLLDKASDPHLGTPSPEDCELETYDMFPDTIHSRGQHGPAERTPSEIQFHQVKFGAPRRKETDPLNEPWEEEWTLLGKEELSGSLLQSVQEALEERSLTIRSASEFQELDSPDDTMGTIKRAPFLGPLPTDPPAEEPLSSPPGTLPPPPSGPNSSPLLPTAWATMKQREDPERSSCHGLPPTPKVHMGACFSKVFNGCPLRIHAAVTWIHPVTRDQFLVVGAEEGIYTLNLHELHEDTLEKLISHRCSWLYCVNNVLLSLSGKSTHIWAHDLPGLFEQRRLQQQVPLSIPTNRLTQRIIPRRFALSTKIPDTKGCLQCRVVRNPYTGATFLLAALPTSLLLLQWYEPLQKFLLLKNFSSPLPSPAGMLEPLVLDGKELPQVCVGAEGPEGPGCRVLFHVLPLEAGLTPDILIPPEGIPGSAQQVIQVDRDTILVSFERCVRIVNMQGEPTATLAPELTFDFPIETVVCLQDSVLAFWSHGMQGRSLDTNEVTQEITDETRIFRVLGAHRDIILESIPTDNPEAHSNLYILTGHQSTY
Particulars: at 0.1 µM.

Test [9] concerns the target T3, Mitogen-activated protein kinase kinase kinase kinase 2 (Homo sapiens). Particulars: at 1 µM.
Test [10] concerns the target Mitogen-activated protein kinase kinase kinase kinase 4 (Homo sapiens) (UniProt O95819). Particulars: at 0.1 µM.
For test [11] the target is unchanged. The conditions noted are these: at 1 µM.
In test [12] the target is Dual specificity mitogen-activated protein kinase kinase 1 (Homo sapiens) (UniProt Q02750). The conditions noted are these: at 0.1 µM.
The target is the same in test [13]. The conditions noted are these: at 1 µM.
The target of test [14] is Misshapen-like kinase 1 (Homo sapiens) (UniProt Q8N4C8). The conditions noted are these: at 0.1 µM.
For test [15] the target is unchanged. Particulars: at 1 µM.
Test [16] concerns the target T4, Serine/threonine-protein kinase 4 (Homo sapiens) (UniProt Q13043).
T4 sequence (whole entry): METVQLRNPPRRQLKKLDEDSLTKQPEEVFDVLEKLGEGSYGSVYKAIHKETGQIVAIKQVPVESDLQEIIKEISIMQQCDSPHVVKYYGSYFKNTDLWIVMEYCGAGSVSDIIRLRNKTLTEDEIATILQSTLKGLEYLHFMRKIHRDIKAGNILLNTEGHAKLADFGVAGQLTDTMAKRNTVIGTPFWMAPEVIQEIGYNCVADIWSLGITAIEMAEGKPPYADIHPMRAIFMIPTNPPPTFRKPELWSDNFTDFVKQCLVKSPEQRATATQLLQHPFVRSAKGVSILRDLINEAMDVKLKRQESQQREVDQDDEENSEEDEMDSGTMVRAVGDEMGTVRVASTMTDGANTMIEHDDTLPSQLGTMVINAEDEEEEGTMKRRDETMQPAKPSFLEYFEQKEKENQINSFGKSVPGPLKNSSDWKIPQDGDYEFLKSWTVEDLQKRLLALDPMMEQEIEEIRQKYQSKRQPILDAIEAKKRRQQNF
The conditions noted are these: at 0.1 µM.

The target in test [17] is T4, Serine/threonine-protein kinase 4 (Homo sapiens). The conditions noted are these: at 1 µM.
Test [18] addresses T5, Serine/threonine-protein kinase 3 (Homo sapiens) (UniProt Q13188).
T5 sequence (whole entry): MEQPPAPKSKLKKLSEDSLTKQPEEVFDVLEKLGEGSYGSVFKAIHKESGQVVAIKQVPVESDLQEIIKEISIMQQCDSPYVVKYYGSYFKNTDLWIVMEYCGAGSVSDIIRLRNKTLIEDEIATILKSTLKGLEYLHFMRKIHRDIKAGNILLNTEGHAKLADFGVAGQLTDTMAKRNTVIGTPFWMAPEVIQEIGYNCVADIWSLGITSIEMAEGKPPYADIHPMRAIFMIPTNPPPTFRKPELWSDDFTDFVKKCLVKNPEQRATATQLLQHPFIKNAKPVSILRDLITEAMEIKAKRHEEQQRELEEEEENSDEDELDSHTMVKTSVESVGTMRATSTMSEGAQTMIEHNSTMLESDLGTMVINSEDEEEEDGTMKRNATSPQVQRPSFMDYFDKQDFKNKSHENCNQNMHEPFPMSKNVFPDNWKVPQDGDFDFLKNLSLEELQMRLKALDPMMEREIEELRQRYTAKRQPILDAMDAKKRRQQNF
The conditions noted are these: at 0.1 µM.

The target of test [19] is T5, Serine/threonine-protein kinase 3 (Homo sapiens). Particulars: at 1 µM.
Test [20] deals with Serine/threonine-protein kinase 26 (Homo sapiens) (UniProt Q9P289). The conditions noted are these: at 0.1 µM.
Chain of Serine/threonine-protein kinase 26 (Homo sapiens) (Q9P289 2-416 limits assumed): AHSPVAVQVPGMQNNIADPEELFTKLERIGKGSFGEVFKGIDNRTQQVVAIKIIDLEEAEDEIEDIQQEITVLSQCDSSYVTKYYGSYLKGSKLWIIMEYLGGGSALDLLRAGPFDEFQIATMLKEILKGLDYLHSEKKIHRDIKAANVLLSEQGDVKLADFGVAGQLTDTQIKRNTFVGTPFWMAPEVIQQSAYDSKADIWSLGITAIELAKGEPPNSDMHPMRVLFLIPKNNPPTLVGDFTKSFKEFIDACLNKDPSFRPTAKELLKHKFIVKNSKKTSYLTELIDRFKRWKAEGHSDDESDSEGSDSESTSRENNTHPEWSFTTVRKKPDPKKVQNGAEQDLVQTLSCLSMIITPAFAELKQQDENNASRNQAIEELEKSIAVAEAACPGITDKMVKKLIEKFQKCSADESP

Chain of Mitogen-activated protein kinase kinase kinase kinase 4 (Homo sapiens) (O95819 2-1239 limits assumed): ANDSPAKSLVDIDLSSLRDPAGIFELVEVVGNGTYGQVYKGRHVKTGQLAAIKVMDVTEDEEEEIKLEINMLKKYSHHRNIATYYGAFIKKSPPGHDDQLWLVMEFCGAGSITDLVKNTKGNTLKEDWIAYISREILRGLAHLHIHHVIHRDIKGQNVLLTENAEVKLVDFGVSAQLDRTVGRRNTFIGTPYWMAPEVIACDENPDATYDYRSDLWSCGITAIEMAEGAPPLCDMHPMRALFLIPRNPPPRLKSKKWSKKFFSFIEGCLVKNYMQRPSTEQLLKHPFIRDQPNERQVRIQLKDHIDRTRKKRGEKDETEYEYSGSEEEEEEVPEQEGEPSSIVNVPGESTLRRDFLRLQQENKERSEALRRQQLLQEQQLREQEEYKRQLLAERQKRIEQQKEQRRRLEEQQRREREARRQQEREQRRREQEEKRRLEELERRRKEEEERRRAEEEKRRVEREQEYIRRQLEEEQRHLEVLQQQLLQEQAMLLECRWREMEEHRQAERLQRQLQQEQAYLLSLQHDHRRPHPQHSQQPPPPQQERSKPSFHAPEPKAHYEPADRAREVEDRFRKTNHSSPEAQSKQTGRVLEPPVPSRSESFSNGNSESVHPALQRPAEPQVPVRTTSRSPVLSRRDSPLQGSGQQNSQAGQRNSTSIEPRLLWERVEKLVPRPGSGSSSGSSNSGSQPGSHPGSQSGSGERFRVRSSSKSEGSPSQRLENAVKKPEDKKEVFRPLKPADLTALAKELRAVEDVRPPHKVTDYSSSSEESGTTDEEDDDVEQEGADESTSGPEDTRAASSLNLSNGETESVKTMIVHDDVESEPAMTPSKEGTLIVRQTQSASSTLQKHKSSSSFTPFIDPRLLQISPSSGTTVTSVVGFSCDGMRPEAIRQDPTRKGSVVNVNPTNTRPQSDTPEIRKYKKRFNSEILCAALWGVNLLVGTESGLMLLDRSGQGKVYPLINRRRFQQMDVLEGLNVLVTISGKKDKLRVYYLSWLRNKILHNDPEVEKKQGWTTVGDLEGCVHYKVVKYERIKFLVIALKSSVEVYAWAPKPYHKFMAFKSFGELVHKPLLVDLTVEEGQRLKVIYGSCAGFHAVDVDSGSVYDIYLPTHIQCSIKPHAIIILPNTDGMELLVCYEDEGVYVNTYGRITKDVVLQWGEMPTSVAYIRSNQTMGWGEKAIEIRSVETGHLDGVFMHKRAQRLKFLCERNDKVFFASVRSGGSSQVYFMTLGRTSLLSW
Chain of Aurora kinase B (Homo sapiens) (Q96GD4 whole entry): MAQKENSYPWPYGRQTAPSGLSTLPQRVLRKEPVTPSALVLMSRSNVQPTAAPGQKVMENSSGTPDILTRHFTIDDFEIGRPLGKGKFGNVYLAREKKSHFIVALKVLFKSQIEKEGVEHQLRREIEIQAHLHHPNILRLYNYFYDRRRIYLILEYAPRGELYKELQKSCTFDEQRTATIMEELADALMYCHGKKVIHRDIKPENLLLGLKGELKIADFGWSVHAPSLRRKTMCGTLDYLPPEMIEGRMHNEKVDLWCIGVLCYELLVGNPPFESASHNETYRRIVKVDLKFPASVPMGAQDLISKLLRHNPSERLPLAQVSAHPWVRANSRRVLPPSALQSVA
Chain of Dual specificity mitogen-activated protein kinase kinase 1 (Homo sapiens) (Q02750 whole entry): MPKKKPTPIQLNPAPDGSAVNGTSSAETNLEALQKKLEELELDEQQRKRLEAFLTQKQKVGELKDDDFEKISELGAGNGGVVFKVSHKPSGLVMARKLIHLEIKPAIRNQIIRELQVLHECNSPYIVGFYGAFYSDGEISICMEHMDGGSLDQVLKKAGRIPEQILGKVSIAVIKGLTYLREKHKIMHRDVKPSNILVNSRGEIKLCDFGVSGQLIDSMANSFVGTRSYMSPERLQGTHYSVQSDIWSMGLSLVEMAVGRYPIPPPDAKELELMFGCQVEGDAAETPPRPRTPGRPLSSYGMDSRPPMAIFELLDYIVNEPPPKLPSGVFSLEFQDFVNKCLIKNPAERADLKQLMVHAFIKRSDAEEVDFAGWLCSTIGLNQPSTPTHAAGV
Chain of Misshapen-like kinase 1 (Homo sapiens) (Q8N4C8 whole entry, looked up): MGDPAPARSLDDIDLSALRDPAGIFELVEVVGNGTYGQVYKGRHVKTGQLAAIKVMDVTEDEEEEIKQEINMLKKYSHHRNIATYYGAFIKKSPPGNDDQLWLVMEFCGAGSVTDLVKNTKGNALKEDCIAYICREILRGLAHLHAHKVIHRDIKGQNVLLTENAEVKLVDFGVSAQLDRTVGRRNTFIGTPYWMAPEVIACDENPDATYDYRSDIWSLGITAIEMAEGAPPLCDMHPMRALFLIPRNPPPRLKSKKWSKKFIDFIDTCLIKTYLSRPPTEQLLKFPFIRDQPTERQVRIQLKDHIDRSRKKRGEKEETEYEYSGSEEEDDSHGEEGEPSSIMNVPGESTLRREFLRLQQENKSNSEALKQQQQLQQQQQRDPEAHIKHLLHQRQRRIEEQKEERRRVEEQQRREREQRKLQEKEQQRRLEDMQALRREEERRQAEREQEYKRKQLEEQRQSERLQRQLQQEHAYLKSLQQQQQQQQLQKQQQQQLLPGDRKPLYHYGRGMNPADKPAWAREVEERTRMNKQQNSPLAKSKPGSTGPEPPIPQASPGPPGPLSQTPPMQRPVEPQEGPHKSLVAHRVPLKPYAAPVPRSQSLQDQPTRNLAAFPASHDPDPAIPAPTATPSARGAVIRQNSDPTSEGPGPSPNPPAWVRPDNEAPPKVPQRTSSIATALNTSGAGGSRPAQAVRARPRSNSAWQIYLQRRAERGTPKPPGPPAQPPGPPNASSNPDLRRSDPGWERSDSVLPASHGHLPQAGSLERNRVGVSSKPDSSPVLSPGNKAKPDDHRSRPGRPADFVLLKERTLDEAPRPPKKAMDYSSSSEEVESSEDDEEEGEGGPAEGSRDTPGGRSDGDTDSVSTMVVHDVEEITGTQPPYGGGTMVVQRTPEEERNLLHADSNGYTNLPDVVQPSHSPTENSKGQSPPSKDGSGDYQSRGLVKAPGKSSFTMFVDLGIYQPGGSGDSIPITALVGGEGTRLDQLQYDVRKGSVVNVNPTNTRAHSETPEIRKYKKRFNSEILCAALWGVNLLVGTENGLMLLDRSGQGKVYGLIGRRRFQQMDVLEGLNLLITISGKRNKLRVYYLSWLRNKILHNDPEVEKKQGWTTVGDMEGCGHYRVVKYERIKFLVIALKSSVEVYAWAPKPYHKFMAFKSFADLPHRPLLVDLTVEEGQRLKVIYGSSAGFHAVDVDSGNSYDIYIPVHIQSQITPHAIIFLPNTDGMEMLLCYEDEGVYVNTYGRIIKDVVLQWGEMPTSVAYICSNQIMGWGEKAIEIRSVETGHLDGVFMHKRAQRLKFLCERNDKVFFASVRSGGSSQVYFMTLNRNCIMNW
Chain of Serine/threonine-protein kinase 10 (Homo sapiens) (O94804 whole entry, looked up): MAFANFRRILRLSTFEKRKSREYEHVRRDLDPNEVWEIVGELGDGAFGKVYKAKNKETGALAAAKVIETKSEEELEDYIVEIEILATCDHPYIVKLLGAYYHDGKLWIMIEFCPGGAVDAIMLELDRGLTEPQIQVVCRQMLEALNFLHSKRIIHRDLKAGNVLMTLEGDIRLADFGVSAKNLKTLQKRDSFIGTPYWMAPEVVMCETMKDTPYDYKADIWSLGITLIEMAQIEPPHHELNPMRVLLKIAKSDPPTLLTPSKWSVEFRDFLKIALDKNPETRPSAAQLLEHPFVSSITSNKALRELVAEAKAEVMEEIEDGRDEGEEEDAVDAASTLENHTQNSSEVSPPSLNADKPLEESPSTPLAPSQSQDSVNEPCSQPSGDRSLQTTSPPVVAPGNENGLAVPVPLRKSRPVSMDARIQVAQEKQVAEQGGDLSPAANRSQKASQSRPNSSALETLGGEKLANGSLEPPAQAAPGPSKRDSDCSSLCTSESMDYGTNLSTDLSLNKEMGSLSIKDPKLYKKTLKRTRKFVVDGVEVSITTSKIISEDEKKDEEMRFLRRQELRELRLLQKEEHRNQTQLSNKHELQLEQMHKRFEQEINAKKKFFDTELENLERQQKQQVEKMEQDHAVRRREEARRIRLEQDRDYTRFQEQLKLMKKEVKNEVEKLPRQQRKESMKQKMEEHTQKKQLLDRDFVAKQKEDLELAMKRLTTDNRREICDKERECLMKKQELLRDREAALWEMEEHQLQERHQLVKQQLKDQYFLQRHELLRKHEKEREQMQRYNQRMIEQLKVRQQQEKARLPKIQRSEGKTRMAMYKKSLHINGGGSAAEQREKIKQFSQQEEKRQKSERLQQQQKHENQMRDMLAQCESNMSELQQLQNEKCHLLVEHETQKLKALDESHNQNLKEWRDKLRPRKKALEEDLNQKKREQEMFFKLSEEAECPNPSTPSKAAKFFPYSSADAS

On to `CS(=O)(=O)Nc1ccc(-c2ccc3c(NC(=O)C4CC4)n[nH]c3c2)cc1`, for which the inhibition (commonly the change of the read-out against control, counted positive when it falls) in test [1] is 20.2%; in [2], 4.33%; in test [3], 8.21%; in test [4] it was 1.71%; in [5], 23.3%; in [6], 5.26%. Further, the inhibition stood at 6.56% in [7]; 1.04% in [8]; 5.76% in test [9]; 6.29% in test [10]; 34.1% in test [11]; 3.68% in test [12]. Moreover, the inhibition is 2.95% in [13]; 6.49% in test [14]; 20.9% in test [15]; 4.89% in test [16]; 11.3% in test [17]; 5.64% in test [18]. The inhibition in [19] is 9.06%; in test [20], -0.25%.

For the molecule `COc1c(C(N)=O)cc(-c2ccc(Cl)cc2)cc1-c1ccc(S(N)(=O)=O)cc1`, the inhibition in [1] was 3.86%; in test [2] it was 2.21%; in test [3], 3.28%; in test [4], -0.05%; in [5] it was 0.52%; in test [6], 5.14%. In addition, the inhibition came out at 6.24% in [7]; 0.59% in test [8]; 2.11% in test [9]; 6.38% in test [10]; 5.7% in test [11]; 3.99% in test [12]. Also, the inhibition in test [13] is 3.65%; in [14] it was 6.03%; in [15], 7.24%; in test [16] it was 2.89%; in test [17], 4.76%; in test [18], 5.08%. Besides, the figures for the inhibition in test [19] and in [20] were 4.15% and -1.15%, respectively.

As for `c1cnn2ncc(-c3ccnc(NCCCN4CCOCC4)n3)c2c1`, the inhibition in [1] is 8.82%; in [2] it was 2.38%; in test [3], 5.43%; in test [4], -0.51%; in [5], 1.86%; in test [6], 4.84%. The inhibition in test [7] is 1.98%; in test [8], -0.2%; in [9] it was 1.94%; in test [10], 4.7%; in [11], 8.87%; in test [12], 4.91%. For the same molecule, the inhibition in [13] amounted to 3.9%; in [14], 4.95%; in [15], 12.1%; in test [16] it was 2.04%; in [17], 1.9%; in [18] it was 3.76%. Further, the inhibition is 2.29% in [19] and -1.84% in [20].

On to `CNC(=O)c1ncccc1Nc1nc(Nc2cc3c(cc2OC)CCCN3C(=O)CN(C)C)nc2[nH]ccc12`, for which the inhibition worked out at 6.59% in [1]; 3.79% in test [2]; 8.73% in test [3]; 2.36% in test [4]; 4.16% in test [5]; 7.25% in test [6]. In addition, the inhibition in test [7] was found to be 4.81%; in test [8], 1.56%; in test [9] it was 4.18%; in test [10], 4.22%; in test [11], 6.26%; in test [12], 3.03%. In addition, the inhibition turned out to be 3.53% in test [13]; 5.92% in test [14]; 7.79% in [15]; 8.58% in test [16]; 12.8% in [17]; 8.59% in test [18]. The inhibition in test [19] is 7.84%; in [20], -2.11%.

`CN1CCC(C(=O)Nc2n[nH]c3nc(-c4ccc(O)cc4)c(Br)cc23)CC1`: the inhibition in test [1] was 3.82% and 3.89%; in test [2], -1.01% and 4.45%; in [3], 4.6% and 6.84%; in [4], -1.83% and 3.73%; in [5] it was -7.86% and 5.17%; in test [6] it was 4.1% and 3%. The inhibition is 13.5% and 9.07% in [7]; 4.77% and 3.87% in test [8]; 24.7% and 19.9% in [9]; 7.33% and 2.89% in test [10]; 35.4% and 22.5% in test [11]; 6.37% and 2.39% in [12]. Besides, the inhibition is 5.03% and 2.15% in test [13]; 7.75% and 5.32% in [14]; 28.1% and 15.2% in test [15]; 6.69% and 1.72% in test [16]; 14.7% and 2.3% in test [17]; 6.33% and 2.47% in [18]. Also, the inhibition in test [19] was 13.2% and 3.69%; in [20], 1.4% and 1.72%.

For the molecule `CCN1CCC(C(=O)Nc2n[nH]c3nnc(-c4cccc(F)c4F)cc23)CC1`, the inhibition was 0.34% in [1]; -0.39% in [2]; 3.97% in test [3]; 0.94% in test [4]; 5.27% in test [5]; -0.44% in [6]. The inhibition was -0.07% in test [7]; 2.45% in test [8]; 3.52% in [9]; 3.47% in [10]; 6.9% in [11]; 2.15% in [12]. The inhibition in [13] was 2%; in [14] it was 2.44%; in test [15] it was 5.72%; in test [16] it was 0.2%; in test [17] it was 4.08%; in test [18], -0.56%. Moreover, the inhibition turned out to be 2.63% in [19] and 0.52% in test [20].

As to `COc1cccc(Nc2nccc(-c3cnn4ncccc34)n2)c1`, the inhibition is 86.4% in test [1]; 26.7% in test [2]; 72.3% in [3]; 33.2% in test [4]; 97.3% in test [5]; 4.01% in test [6]. Besides, the inhibition was found to be 17.4% in [7]; 17.1% in [8]; 60.1% in test [9]; 14.8% in test [10]; 63.2% in test [11]; 3.11% in [12]. Further, the inhibition in test [13] was found to be 29.1%; in test [14], 11.1%; in test [15], 57.6%; in test [16], 6.23%; in test [17], 30%; in test [18], 5.37%. In addition, the inhibition is 24.6% in test [19] and 1.55% in test [20].
